# Laboratory results as given in PubChem BioAssay (NCATS).
# Inconclusive results are not listed. A call without a number means that no potency is given here. The source made the active and inactive calls. Calls follow the shape of the dose curve; as a rule, active = well fitted inhibition curve with a large enough effect; inconclusive = small, poorly fitted or top-dose-only effect; inactive = flat fitted curve, though single readings scatter.
# Biological target: Calcium and integrin-binding protein 1 (Homo sapiens) (UniProt Q99828)
# Sequence (Q99828 whole entry, looked up): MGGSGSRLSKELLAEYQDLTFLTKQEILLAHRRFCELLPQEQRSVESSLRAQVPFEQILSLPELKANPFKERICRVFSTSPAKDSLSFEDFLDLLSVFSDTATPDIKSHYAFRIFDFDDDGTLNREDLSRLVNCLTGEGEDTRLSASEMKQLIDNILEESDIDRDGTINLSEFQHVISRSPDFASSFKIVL
# Assay: Primary qHTS for Identification of Calcium Integrin Binding Protein 1 (CIB1) Competitor (AID 1508620); also: top concentration of the series differs between compounds
# Details: CIB1-GST / FITC-alphaIIb peptide fluorescence polarization; series mostly up to 57.7 µM
# Summary of the method: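 Fluorescence polarization competition: GST-tagged CIB1 (1 uM final) preincubated with compound 15 min at room temperature, then FITC-labelled alphaIIb peptide (100 nM final) added. After 15 min at room temperature, polarization read at Ex 480/Em 540.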
row,Compound,Potency
1,Cc1cc(N2CCCCC2)nc2ccccc12,inactive
2,N#Cc1ccnc(N2C(=O)CC[C@H]2C(=O)N(c2cncc(F)c2)[C@H](C(=O)NC2CC(F)(F)C2)c2ccccc2Cl)c1,inactive
3,COC(=O)C1=CO[C@@H](O[C@@H]2O[C@H](CO)[C@@H](O)[C@H](O)[C@H]2O)[C@@H]2[C@@H](C(=O)OC)[C@@H](O)C(O)[C@H]12 (stereo not given in full),inactive
4,CC(C)CC(=O)O[C@@H]1OC=C(CO[C@@H]2O[C@H](CO[C@@H]3O[C@H](CO)[C@@H](O)[C@H](O)[C@H]3O)[C@@H](O)[C@H](O)[C@H]2O)[C@H]2C[C@H](O)[C@@H](CO)[C@@H]12,inactive
5,CC1=C(C)C(=O)OC(C(C)(O)C2CCC3C4CC=C5CC(OC6OC(COC7OC(CO)C(O)C(O)C7O)C(O)C(O)C6O)CC(O)C5(C)C4CCC32C)C1 (stereo not given),inactive
6,C/C=C/C1=CC2=C(CO1)C(=O)[C@](C)(O)[C@H](OC(=O)c1c(O)cc(OC)c(O)c1C)C2,inactive
7,C=C1CC23CC1(O)CCC2C1=CC2OC(=O)C(C)(C2O)C1C3C(=O)O (stereo not given),inactive
8,C/C=C1\[C@H](O[C@@H]2O[C@H](CO)[C@@H](O)[C@H](O)[C@H]2O)OC=C(C(=O)OC)[C@H]1CC(=O)OC,inactive
9,CC1=CC(=O)CC(C)(C)C1(O)CCC(C)O (stereo not given),inactive
10,CN(C)c1cccc(-c2c3c(=O)n(-c4ccccc4Cl)[nH]c3cc(=O)n2C)c1,inactive
11,COc1cc(/C=C/C(=O)OC(C)(C)C(OC2OC(CO)C(O)C(O)C2O)C(=O)OCc2ccc(OC3OC(CO)C(O)C(O)C3O)cc2)ccc1O (stereo not given),inactive
12,CCOc1ccc(C(Nc2ccccn2)c2ccc3ccc(C)nc3c2O)cc1C (stereo not given),inactive
13,C=C[C@H]1[C@H](O[C@@H]2O[C@H](CO)[C@@H](O)[C@H](O)[C@H]2O)OC=C(C(=O)OC)[C@H]1C[C@@H]1N[C@H](C(=O)O)Cc2c1[nH]c1ccccc21,inactive
14,COC1=Cc2c(nc3n(c2=O)C(C)C(=O)NC3(O)C(C)C)OC=C1 (stereo not given),inactive
15,CCOC(=O)Nc1nc2ccccc2[nH]1,inactive
16,O=S(=O)(Nc1ccc(C(O)(C(F)(F)F)C(F)(F)F)cc1)c1cccs1,inactive
17,C[C@@H]1O[C@@H](O[C@H]2[C@H](O[C@H]3[C@H](O[C@H]4CC[C@@]5(C)C(CC[C@]6(C)C5CC=C5[C@@H]7CC(C)(C(=O)O)C[C@@H](O)[C@]7(C)CC[C@]56C)[C@@]4(C)CO)O[C@H](C(=O)O)[C@@H](O)[C@@H]3O)O[C@H](CO)[C@H](O)[C@@H]2O)[C@H](O)[C@H](O)[C@H]1O (stereo not given in full),inactive
18,C=Cc1cc(O)cc2nc(-c3ccc(O)c(F)c3)oc12,inactive
19,O=C(/C=C/c1ccc(O)cc1)OCC1=C[C@@H](O)[C@@H]2C=CO[C@@H](O[C@@H]3O[C@H](CO)[C@@H](O)[C@H](O)[C@H]3O)[C@H]12,inactive
20,COc1cc(/C=C/C(=O)OC2[C@H](O)CC(O)(C(=O)O)C[C@H]2O)ccc1O (stereo not given in full),inactive

row,Compound,Potency
1,COc1cc([C@H]2OC[C@@H]3[C@@H](c4ccc(O[C@@H]5O[C@H](CO)[C@@H](O)[C@H](O)[C@H]5O)c(OC)c4)OC[C@]23O)ccc1O,inactive
2,C=C1CCC2C(OC(=O)C2(O)COC(C)=O)C2C(=C)C(O)CC12 (stereo not given),inactive
3,Nc1nc(CC(=O)Nc2ccc(CCNCC(O)c3ccccc3)cc2)cs1 (stereo not given),inactive
4,CC1=CC2(O)/C=C/C(C)(O)CC(O)/C=C/C(=O)OC23C(=O)NC(CC(C)C)C3C1C (stereo not given),inactive
5,OC[C@H]1O[C@@H](OCCc2ccc(O)cc2)[C@H](O)[C@@H](O)[C@@H]1O,inactive
6,COc1cc(-c2cccc(O)c2)cc2c1OCO2,inactive
7,CC1(CO)CC[C@]2(C(=O)O[C@@H]3O[C@H](CO)[C@@H](O)[C@H](O)[C@H]3O)CC[C@]3(C)C(=CCC4[C@@]5(C)C[C@H](O)[C@H](O[C@@H]6OC[C@@H](O)[C@H](O)[C@H]6O)[C@@](C)(CO)C5CC[C@]43C)C2C1 (stereo not given in full),inactive
8,CC(C)(O)C1=CCC23COC(C2)C(O)(C(=O)O)CCC13 (stereo not given),inactive
9,O=C(OCc1cccc(O)c1O[C@@H]1O[C@H](CO)[C@@H](O)[C@H](O)[C@H]1O)C1(O)C(=O)C2C=CC1C1C=CC(=O)C(O)(C(=O)OCc3cccc(O)c3O[C@@H]3O[C@H](CO)[C@@H](O)[C@H](O)[C@H]3O)C21 (stereo not given in full),inactive
10,CC(=O)c1cnc2ccc(-c3cc(Cl)c(O)c(Cl)c3)nc2c1NC1CCC(CN(C)C)CC1 (stereo not given),inactive
11,O=C(O)c1ccc(CCCc2ccc(OCCc3ccc(F)cc3)cc2)o1,inactive
12,CC(CCC1C(C(=O)O)=CC(=O)CC1(C)C)O[C@@H]1O[C@H](CO)[C@@H](O)[C@H](O)[C@H]1O (stereo not given in full),inactive
13,CCc1c(CC(N)=O)c2cc(OCCCP(=O)(O)O)ccc2n1Cc1ccccc1,inactive
14,COc1cc(N2CCC(N(C)C)CC2)ccc1Nc1ncc(Cl)c(Nc2ccccc2P(C)(C)=O)n1,inactive
15,COc1cccc(-c2ccc([C@@H](Oc3cc(-c4ccc(C[C@H](N)C(=O)O)cc4)nc(N)n3)C(F)(F)F)cc2)c1,inactive
16,C=C1C2(CCC(=O)OC2(C)C)CC(OC(=O)/C(C)=C/C)C2(C)C13OC14C(=O)OC(C)(C(=O)C12C(=O)OC4C)C3OC(C)=O (stereo not given),inactive
17,CC1(C)CC2C(O)C3=C(CC(C)(O)C2C1)C(=O)OC3O (stereo not given),inactive
18,CCn1nnnc1NCc1ccc(C(C)C)cc1,inactive
19,CC1=C2C(=O)C=C(CO)[C@@H]2[C@H]2OC(=O)[C@H](C)[C@@H]2[C@@H](O)C1,inactive
20,COc1ccc2c(c1O)OC[C@H]1c3ccc(O)cc3O[C@@H]21,inactive
